From PubChem BioAssay (NCI) come the findings set out here.

This is part of a sample that, as a whole, favours compounds with a hit. Of some 83,000 tested, about 20% had one in any assay.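 Each cell line was grown in a 96-well plate and treated with one concentration of compound for 48 hours. Values below 10 were considered active.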 A number with no mark means an inactive call. Active and inactive are the calls of the source.

The subject of this assay is SK-MEL-28 melanoma. Put plainly: NCI-60 one-dose screen, 48 h (100 = growth as untreated, 0 = no growth, -100 = all killed). To be noted: 10 µM unless noted. Here is the method: Growth inhibition of the SK-MEL-28 human tumor cell line is measured as a screen for anti-cancer activity. Cells are grown in 96 well plates and exposed to the test compound for 48 hours. Compounds are tested at a single concentration, which is 10^-5 M for most compounds. The reported endpoint is percent growth (GI% or GIPRCNT), where numbers from 0 - 100% represent growth inhibition, and numbers from -100% - 0 represent cell death. For example, a value of 40 represents 60% growth inhibition. A value of 0 means no net growth occurred over the course of the experiment. A value of -40 indicates 40% of cells at the beginning of the experiment died by the end of the experiment. A value of -100 means all cells are dead at the end of the experiment.
NCI-60 Human Tumor Cell Lines Screen was performed using the standard one-dose NCI protocol, which is described in more detail at https://dtp.cancer.gov/discovery_development/nci-60/default.htm.
Compounds with GIPRCNT values below 10 were considered active. Activity score was based on GIPRCNT using the following formula: […]
Score is 0 for GIPRCNT values of 100 or above, 50 for GIPRCNT values of 0, and 100 for GIPRCNT values of -100.
`O=S(=O)(Nc1ccccc1Cl)c1ccc(-c2cnc(C3CC3)o2)cc1`: the growth was 59.3%.
In the case of `CSC1=CC(=O)c2ccccc2C1=O` it was 113%.
As for `O=C1/C(=C/c2ccc([N+](=O)[O-])cc2)Oc2ccc(O)cc21`, the figure is 107%.
As for `C[C@]1(CO)C[C@@H](O)C[C@]2(C)[C@@H]1CC[C@@]13C[C@@H]4[C@@H](C[C@H]12)[C@]4(C)C3`, the figure is 103%.
On to `COc1cc(-c2ccc3cc(OC)c(OC)c(OC)c3c2)cc(OC)c1OC`, for which the growth is 61%.
`O=C1NC(=O)C(CSc2ccccc2)(c2ccccc2)N1` (stereo not given): the growth was 112%.
In the case of `O=C1c2[nH]cc(CN[C@@H]3CCCN3)c2C(=O)c2c1c(O)c1ccccc1c2O` it was -100% (active); in that of `OC[C@@H](O)[C@@H](O)CO`, 112%.
In the case of `COc1ccccc1/C=C/C(=O)/C=C/c1ccccc1O`, the growth was -86.9% (active).
Regarding `COc1ccc(Nc2[nH]n(C3=Nc4ccccc4Sc4ccccc43)c(=O)c2C#N)cc1`, the growth was 64.7%.
In the case of `COc1cc(/C=C/C(=O)C(=Cc2ccc(F)c(F)c2)C(=O)/C=C/c2ccc(O)c(OC)c2)ccc1O` it was 36%.
As to `COc1ccc(-c2nn(-c3ccc(NC(=O)c4ccc(Cl)c(Cl)c4)cc3)cc2-c2ccncc2)cc1Cl`, the growth is 65.8%.
In the case of `NC1=NC(c2ccccc2OS(=O)(=O)c2ccc(Br)cc2)n2c(nc3ccccc32)N1` (stereo not given) it was 102%.
In the case of `COc1cc(CNCCCN2C(=O)c3ccc4c5c(ccc(c35)C2=O)C(=O)N(CCCNCc2cc(OC)c(OC)c(OC)c2)C4=O)cc(OC)c1OC` it was -91.7% (active).
In the case of `COc1cccc(-c2ccc3c(c2)C2CCN(Cc4ccccc4)C3C2)c1` (stereo not given) it was 85.7%; in that of `COc1cc(C(F)(F)F)ccc1-c1cc(-c2ccc(F)cc2)n[nH]1`, 102%.
For `CC(=O)Nc1ccc(Sc2ccc([N+](=O)[O-])o2)cc1`, the growth is -8.34% (active).
For `CCCCCCCCCCCC(=O)[O][Sn]([CH2]CCC)([CH2]CCC)[CH2]CCC`, the growth is -99.1% (active).
In the case of `Brc1ccccc1Nc1ccc2nnc(-c3ccncc3)n2n1` it was 99%; in that of `CN1CCc2c(c3ccccc3c3ccccc23)C1`, 87.4%; in that of `CCCCC1COc2cccc3c(SCC(=O)N(C)c4cccc5ccccc45)cc[n+]1c23` (stereo not given), 111%.
As for `CSc1ccc(OC(C)=O)cc1C`, the figure is 110%; as for `CCCCc1ccc(C(O)(CCN2CC3CCC(CC3)C2)c2ccccc2)cc1` (stereo not given), 102%.
As for `O=c1[nH]c(=S)c2c(n1CCCO)CCC2`, the growth is 111%.
`COc1ccc(/C=C(\C#N)c2ccc(OC)cc2)cc1`: the growth was 80.6%.
As to `COC(=O)c1cc(-c2ccc(C)cc2)n(C(=O)CSc2nc3sc(C(N)=O)c(C)c3c(=O)n2Cc2ccccc2)n1`, the growth was 112%.
In the case of `COc1ccccc1CNCCCCCCCCCCCCN1C(=O)c2ccc3c4c(ccc(c24)C1=O)C(=O)N(CCCCCCCCCCCCNCc1ccccc1OC)C3=O` it was 81.1%; in that of `Cc1nc2cc(Nc3nc(N4CCCCC4)nc(N4CCOCC4)n3)ccc2n1Cc1ccccc1`, 46.6%.
For `Cc1nc2cc(Nc3nc(N4CCOCC4)nc(N4CCN(C)CC4)n3)ccc2n1Cc1ccccc1`, the growth was 106%.
In the case of `COc1cc(-c2nc(SC(C)C)nc(Nc3cccc(C)c3)c2C#N)cc(OC)c1OC`, the growth was 107%.
As for `O=[N+]([O-])c1cc2c(cc1Br)-c1ccccc1C2`, the figure is 98.4%; as for `COc1ccc(C(=O)C2=CC(=O)C(=O)C2)cc1OC`, 112%.
As for `O=c1[nH]c(=S)[nH]c(=O)n1Cc1cccc2ccccc12`, the growth was 103%.
For `COc1ccc(C2SC(C)C(=O)N2CCc2cccs2)cc1OC` (stereo not given), the growth is 108%.
Turning to `CNc1ccc(Br)cc1-c1n[nH]c(=O)[nH]c1=O`, the growth is 107%.
In the case of `COc1cc2nc(SCc3cc(OC)c(OC)c(OC)c3)n(-c3ccccc3OC)c(=O)c2cc1OC` it was 78.9%; in that of `N#CCCN1CCN(CCC#N)C1=S`, 122%.
As for `COc1ccc(-c2nc(Nc3ccc(F)cc3)nc(Nc3ccc4c(c3)nc(C)n4Cc3ccccc3)n2)cc1`, the figure is 56.6%; as for `N#CC1=C(N)Oc2cc(N)ccc2C1c1ccc(F)cc1` (stereo not given), 84.8%; as for `COc1ccc(S(=O)(=O)ON=C2C=C(C)C(=O)C(C)=C2)cc1`, 96.8%.
